In PubChem BioAssay (NCI):
“And” between values parts separate entries of the source, which are not always exact repeats. Equal values may be shown once. About 79,000 compounds went through this panel and 15% of them were active in at least one assay; those are over-represented in the sample as a whole. Unmarked numbers belong to inactive results. The source made the active and inactive calls. Rule as the data show it: active = growth inhibition above about 70%; inactive = the rest.

Assay: NCI Yeast Anticancer Drug Screen. Data for the cln2 rad14 strain (AID 165);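 also: 0% = growth equal to vehicle treated cultures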
Conditions: S. cerevisiae cln2 rad14 strain, at 50.0 µM, hits give high values
In short: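 Compounds are applied to the cln2 rad14 yeast strain, and growth is then compared with that of vehicle-treated cultures to give inhibition.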
With COc1ccc2c(c1)C(OC)C1c3c(cc4c(c3-2)OCO4)CCN1C (stereo not given) the growth inhibition was -1.45%.
For OCCN1CCNCC1, the growth inhibition was 8.3% and -15.8%.
For Cc1nc([N+](=O)[O-])c(Sc2nncc(-c3ccccc3)n2)n1C, the growth inhibition was 93% (active).
In the case of COC(=O)C(Cc1ccccc1)NC(=O)C(CNC(=O)OCc1ccccc1)C(=O)OCc1ccccc1 (stereo not given), the growth inhibition is reported as 0.65% and -3.55%.
For CCSC(SCC)C(OC(C)=O)C(OC(C)=O)C(COC(C)=O)OC(C)=O (stereo not given), the growth inhibition was -40% and -18.2%.
Compound CC1=CC(=O)C=CC1(C)C(Cl)(Cl)Cl (stereo not given) has a growth inhibition of 44.3%.
With C=CCC1=C(C)C(OC(=O)C=C(C)C)CC1=O (stereo not given) the growth inhibition was 0.25% and -26.2%.
In the case of CCOC(=O)C(=Cc1ccco1)C(=O)OCC, the growth inhibition is reported as 23.8% and 8.8%.
For CCOC(=O)c1ccc(N=[N+]([O-])c2ccc(C(=O)OCC)cc2)cc1, the growth inhibition was -6% and -3.25%.
C=C1C(=O)C2=CC1CCC(=O)C1(C)CCC(OC(C)=O)C(C)(C)C1CC2O (stereo not given) gave a growth inhibition of 65%.
In the case of NCCCNCCSSC/C=C\CSSCCNCCCN, the growth inhibition is reported as 1.15% and -16.8%.
For CN(C)N=Nc1ccc(C(=O)O)cc1, the growth inhibition was -0.05% and -0.65%.
With CCOc1ccc(C(CN2CCOCC2)C(C)=O)cc1OC (stereo not given) the growth inhibition was 45.4%.
With COC1OC(COC(C)=O)C(OC(C)=O)C(OC(C)=O)C1NC(=O)N(CCCl)N=O (stereo not given) the growth inhibition was 9.65% and 20.3%.
In the case of CC(C)c1ccc(C(=O)O)cc1, the growth inhibition is reported as -8.2% and 5.9%.
For C[N+](C)(C)CCO, the growth inhibition was 21.1% and 13.4%.
For CC(=O)OCC1OC(n2c(N)c(C#N)c(C)c(C#N)c2=S)C(OC(C)=O)C(OC(C)=O)C1OC(C)=O (stereo not given), the growth inhibition was -30.7% and -44.5%.
Work on COc1cc(/C=C2\SC(=S)N(/C=C/c3nc4ccccc4[nH]c3=O)C2=O)cc(OC)c1OC yielded a growth inhibition of 34.5%.
With O=C(CC(=O)c1ccc(Cl)cc1)Cc1ccc2ccccc2n1 the growth inhibition was 45% and 39.2%.
In the case of O=C(O)C1=C/C(=C(/c2ccccc2)c2cc(C(=O)O)c(O)c3ccccc23)c2ccccc2C1=O, the growth inhibition is reported as 22.7% and 23.1%.
For O=C(O)c1cc([N+](=O)[O-])ccc1Nc1ccccc1, the growth inhibition was 31.6% and -28.6%.
In the case of O=C(NC(=O)c1ccccc1)NC(=O)c1ccccc1, the growth inhibition is reported as 7.8% and -17.6%.
In the case of O=[N+]([O-])/C(=C/c1ccccc1)c1ccccc1, the growth inhibition is reported as 98.7% (active).
In the case of Nc1ccc(CCc2ccc(N)cc2)cc1, the growth inhibition is reported as -48.5% and -20.8%.
For CC(O)c1nc2c([nH]1)c(=O)n(C)c(=O)n2C (stereo not given), the growth inhibition was -30.3% and -16.9%.
For c1ccc(-c2cc3cc4ccccc4cn3c2)cc1, the growth inhibition was 82.8% (active).
For CN(C)CC1CC(=O)C(CN(C)C)CC1=O (stereo not given), the growth inhibition was 4% and -37.1%.
For C[N+](C)(C)c1ncnc2c1ncn2C1CC(O)C(CO)O1 (stereo not given), the growth inhibition was 3.1% and -6.45%.
With O=C(OC(=C(c1ccccc1)c1ccccc1)c1ccccc1)c1ccccc1 the growth inhibition was -9.6% and -22.2%.
In the case of COc1cc(C)c2c(ccc3ccccc32)n1, the growth inhibition is reported as -9.35% and 21.9%.
